In paper PMC4336329 (PLoS ONE, 2015):
Among all 310,000 compounds or so, about 14,000 (4.5%) showed an effect of 50% or more. Effects have a minus sign here. The list comes from a sample in which strong results are over-represented; it also holds similar structures and randomly drawn compounds.
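Further: peak tail current of the secondary pulse compared with the same well before compound.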

What follows are molecules tested against human ether-à-go-go-related gene (hERG) potassium channel (human, UniProt Q12809) (assay: primary screen, population patch clamp on CHO cells stably expressing hERG; higher = less effect of the substance).
human ether-à-go-go-related gene (hERG) potassium channel, sequence (Q12809 whole entry, looked up): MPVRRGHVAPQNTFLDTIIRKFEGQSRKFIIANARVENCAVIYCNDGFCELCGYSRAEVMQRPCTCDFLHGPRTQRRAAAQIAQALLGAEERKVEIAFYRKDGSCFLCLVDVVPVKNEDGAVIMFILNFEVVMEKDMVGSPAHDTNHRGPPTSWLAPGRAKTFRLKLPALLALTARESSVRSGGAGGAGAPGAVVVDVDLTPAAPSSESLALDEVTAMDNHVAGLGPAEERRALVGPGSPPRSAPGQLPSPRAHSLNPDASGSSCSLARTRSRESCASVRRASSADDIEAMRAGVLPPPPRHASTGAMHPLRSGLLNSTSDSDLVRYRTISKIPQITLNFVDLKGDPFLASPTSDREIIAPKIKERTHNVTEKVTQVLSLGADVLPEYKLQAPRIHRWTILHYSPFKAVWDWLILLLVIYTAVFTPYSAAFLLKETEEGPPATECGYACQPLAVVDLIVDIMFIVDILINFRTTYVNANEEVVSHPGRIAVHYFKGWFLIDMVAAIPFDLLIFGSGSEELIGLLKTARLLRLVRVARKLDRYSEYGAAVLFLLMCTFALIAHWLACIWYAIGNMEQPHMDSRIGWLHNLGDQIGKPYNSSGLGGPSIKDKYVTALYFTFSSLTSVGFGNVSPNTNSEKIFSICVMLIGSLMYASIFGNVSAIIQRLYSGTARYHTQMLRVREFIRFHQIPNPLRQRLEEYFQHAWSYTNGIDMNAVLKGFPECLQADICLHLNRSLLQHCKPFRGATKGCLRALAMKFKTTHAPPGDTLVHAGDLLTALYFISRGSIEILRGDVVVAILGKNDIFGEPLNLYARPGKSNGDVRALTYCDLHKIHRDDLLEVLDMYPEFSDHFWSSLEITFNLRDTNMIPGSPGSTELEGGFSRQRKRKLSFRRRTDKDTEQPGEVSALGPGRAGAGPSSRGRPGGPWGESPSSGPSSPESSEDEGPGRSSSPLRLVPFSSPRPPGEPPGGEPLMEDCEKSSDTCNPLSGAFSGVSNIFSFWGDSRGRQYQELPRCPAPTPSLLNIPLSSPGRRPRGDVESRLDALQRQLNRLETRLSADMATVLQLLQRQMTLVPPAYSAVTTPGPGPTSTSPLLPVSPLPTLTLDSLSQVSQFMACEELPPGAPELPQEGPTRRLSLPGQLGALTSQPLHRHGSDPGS
In the case of `CCc1nc(SCc2ccccc2C)n[nH]1`, the “hERG current change (%, negative = inhibition) at 10uM” value is reported as 26.9%.
`O=C(Nc1ccc(CN2CCCCC2)cc1)c1ccc2c(c1)OCO2` was tested, and the “hERG current change (%, negative = inhibition) at 10uM” value was -64.3%.
In the case of `Cc1cc(NC(=O)COC(=O)[C@@H](NS(=O)(=O)c2ccccc2)C(C)C)no1`, the “hERG current change (%, negative = inhibition) at 10uM” value is reported as -7.67%.
For `CN(c1cccc(Cl)c1)S(=O)(=O)c1cccc(C(=O)NN2CCOCC2)c1`, the “hERG current change (%, negative = inhibition) at 10uM” value was -14.1%.
For `C=CCNC(=O)CSc1n[nH]c(-c2cc(Cl)ccc2OC)n1`, the “hERG current change (%, negative = inhibition) at 10uM” value was 8.25%.
In the case of `CCCc1cc(=O)oc2cc(C)cc(OC(C)C(=O)NCc3cccnc3)c12` (stereo not shown), the “hERG current change (%, negative = inhibition) at 10uM” value is reported as -47.3%.
With `COc1cccc(-c2csc(NNC(=O)c3cccs3)n2)c1` the “hERG current change (%, negative = inhibition) at 10uM” value was -2.17%.
`COc1ccc2cc(CN(C(=O)Nc3ccccc3)C3CCCC3)c(=O)[nH]c2c1` was tested, and the “hERG current change (%, negative = inhibition) at 10uM” value was -60.5%.
For `CC(C)(C)/C=N/NC(=O)CNC(=O)c1ccc2c(c1)OCCO2`, the “hERG current change (%, negative = inhibition) at 10uM” value was 15.6%.
`CCOc1ccc(NC(=O)COC(=O)CNC(=O)c2ccc(-c3ccccc3)cc2)cc1` was tested, and the “hERG current change (%, negative = inhibition) at 10uM” value was 2.3%.
`CCCN(C(=O)c1ccccc1Cc1ccccc1)C1CCS(=O)(=O)C1` (stereo not shown) was tested, and the “hERG current change (%, negative = inhibition) at 10uM” value was -0.454%.
`Cn1cccc1CC(=O)NNC(=O)Nc1cccc(Cl)c1` was tested, and the “hERG current change (%, negative = inhibition) at 10uM” value was 18.9%.
With `O=C(C1Cc2ccccc2CN1S(=O)(=O)c1ccc(F)cc1)N1CCCCC1` (stereo not shown) the “hERG current change (%, negative = inhibition) at 10uM” value was -13.2%.
For `CSCCC(=O)N1CCCC(CO)(CCCc2ccccc2)C1` (stereo not shown), the “hERG current change (%, negative = inhibition) at 10uM” value was -8.88%.
`CC1=CC(C)(C)Nc2ccc(C)cc21` was tested, and the “hERG current change (%, negative = inhibition) at 10uM” value was -58.1%.
In the case of `CC(=O)Cc1nsc(NC(=O)c2csc3c2CCCC3)n1`, the “hERG current change (%, negative = inhibition) at 10uM” value is reported as -8.24%.
For `CC(=O)N1CCN(C2=Nc3cccc4cccc2c34)CC1`, the “hERG current change (%, negative = inhibition) at 10uM” value was -46%.
In the case of `O=C1CC(c2ccc(F)cc2)CC2=C1C=Nc1ccccc1N2` (stereo not shown), the “hERG current change (%, negative = inhibition) at 10uM” value is reported as -72.8%.
`CCOCCCNC(=O)C(NC(=O)c1cnccn1)c1ccc(C)cc1` (stereo not shown) was tested, and the “hERG current change (%, negative = inhibition) at 10uM” value was 30.4%.
For `CCc1cccc(OC2OC(CO)C(O)C(O)C2NC(C)=O)c1` (stereo not shown), the “hERG current change (%, negative = inhibition) at 10uM” value was 0.684%.
`C=CCn1c(SCC(=O)NCc2ccco2)nc2ccccc2c1=O` was tested, and the “hERG current change (%, negative = inhibition) at 10uM” value was -50.3%.
`CCOc1ccc(NS(=O)(=O)c2ccc(NC(=O)C3CCCO3)cc2)cc1` (stereo not shown) was tested, and the “hERG current change (%, negative = inhibition) at 10uM” value was 20.7%.
In the case of `CC(C)=CCc1c(-c2ccc(O)cc2O)oc2c3c(cc(O)c2c1=O)OC(C)(C)C=C3`, the “hERG current change (%, negative = inhibition) at 10uM” value is reported as 17.6%.
`COC(=O)[C@@]1(Cc2ccc(OC)cc2)[C@H]2c3cc(C(=O)N(C)C)n(CCc4ccc(OC)c(Br)c4)c3C[C@H]2CN1C(=O)c1ccccc1` was tested, and the “hERG current change (%, negative = inhibition) at 10uM” value was 11.4%.
In the case of `CCOC(=O)C1CCCN(c2nc3ccccc3nc2NS(=O)(=O)c2ccc(C)cc2)C1` (stereo not shown), the “hERG current change (%, negative = inhibition) at 10uM” value is reported as -44.8%.
With `N#Cc1cn(CC(=O)N2CCCC2)c2ccccc12` the “hERG current change (%, negative = inhibition) at 10uM” value was 8.6%.
For `Cc1ccc(C2(CCNCc3ccc(N(C)C)cc3)CCOC(C(C)C)C2)cc1` (stereo not shown), the “hERG current change (%, negative = inhibition) at 10uM” value was -64.1%.
`O=[N+]([O-])c1cccc(CN2CCN(c3ncccn3)CC2)c1` was tested, and the “hERG current change (%, negative = inhibition) at 10uM” value was -1.26%.
In the case of `Cc1ccc(C)c(OCCCN2CCc3ccccc3C2)c1.Cl`, the “hERG current change (%, negative = inhibition) at 10uM” value is reported as -49.4%.
With `O=C(C1CCN(Cc2ccccc2O)CC1)N1CCN(Cc2ccc3c(c2)OCO3)CC1` the “hERG current change (%, negative = inhibition) at 10uM” value was -23%.
For `COc1cc(OC)cc(C(=O)N[C@H](C(=O)Nc2ccc3c(c2)OCO3)C(C)C)c1`, the “hERG current change (%, negative = inhibition) at 10uM” value was 11%.
For `CCOC(=O)N1CCN(C(=O)c2ccc(Cn3c(=S)[nH]c4ccc(Br)cc4c3=O)cc2)CC1`, the “hERG current change (%, negative = inhibition) at 10uM” value was 13.3%.
With `COc1ccc(CN2CCCC(C(=O)c3sccc3C)C2)cc1O` (stereo not shown) the “hERG current change (%, negative = inhibition) at 10uM” value was -71.9%.
With `O=C(CCSCCC(=O)NCc1ccco1)NCc1ccco1` the “hERG current change (%, negative = inhibition) at 10uM” value was 6.38%.
`CCOc1ccc2oc(C(=O)N3CCN(Cc4ccccc4)CC3)c(C)c2c1` was tested, and the “hERG current change (%, negative = inhibition) at 10uM” value was -18.4%.
`O=C(Nc1cnn(Cc2ccccc2)c1)c1nc2ncccn2n1` was tested, and the “hERG current change (%, negative = inhibition) at 10uM” value was 6.14%.
For `C=CCn1c(CCNC(=O)c2cccs2)nnc1SCC(=O)c1ccc(Cl)cc1`, the “hERG current change (%, negative = inhibition) at 10uM” value was -38.5%.
`COc1cc(C(=O)NC2CC(C)(C)CC(C)(C)C2)ccc1OC1CCN(C(C)=O)CC1` was tested, and the “hERG current change (%, negative = inhibition) at 10uM” value was 6.2%.
For `COC(=O)c1ccc(N)cc1O`, the “hERG current change (%, negative = inhibition) at 10uM” value was 22%.
For `Cc1cc(-c2ccccc2)n2ncnc2n1`, the “hERG current change (%, negative = inhibition) at 10uM” value was 12.5%.
For `CCCCCC(=O)N1CC2(CC(c3cccc(NC(=O)c4ccccc4)c3)=NO2)C[C@@H]1C(N)=O` (stereo partly shown), the “hERG current change (%, negative = inhibition) at 10uM” value was -54.6%.
`COc1ccc(N2CCN(S(=O)(=O)c3ccc4c(c3)NC(=O)CC(=O)N4)CC2)cc1` was tested, and the “hERG current change (%, negative = inhibition) at 10uM” value was 13.2%.
In the case of `CCc1cc(=O)oc2cc(OC(C)C(=O)NCc3ccccn3)ccc12` (stereo not shown), the “hERG current change (%, negative = inhibition) at 10uM” value is reported as 14.4%.
